PLK1 PBD block: qHTS for Inhibitors of PLK1-PDB (polo-like kinase 1 - polo-box domain): Primary Screen; 360,000 tested, 2.8% active; Plk1 PBD binding of FITC phosphopeptide, fluorescence polarization; Serine/threonine-protein kinase PLK1 (Homo sapiens), P53350; Potency, µM, for inactives: max response, negative = inhibition, most hits filed as inhibitors; also: potency is read from the fitted curve at half-maximal effect; series mostly up to about 57 µM; nearly all actives have a fitted effect of over 65% in size
Target sequence (P53350 whole entry, looked up, the tested form may be a part): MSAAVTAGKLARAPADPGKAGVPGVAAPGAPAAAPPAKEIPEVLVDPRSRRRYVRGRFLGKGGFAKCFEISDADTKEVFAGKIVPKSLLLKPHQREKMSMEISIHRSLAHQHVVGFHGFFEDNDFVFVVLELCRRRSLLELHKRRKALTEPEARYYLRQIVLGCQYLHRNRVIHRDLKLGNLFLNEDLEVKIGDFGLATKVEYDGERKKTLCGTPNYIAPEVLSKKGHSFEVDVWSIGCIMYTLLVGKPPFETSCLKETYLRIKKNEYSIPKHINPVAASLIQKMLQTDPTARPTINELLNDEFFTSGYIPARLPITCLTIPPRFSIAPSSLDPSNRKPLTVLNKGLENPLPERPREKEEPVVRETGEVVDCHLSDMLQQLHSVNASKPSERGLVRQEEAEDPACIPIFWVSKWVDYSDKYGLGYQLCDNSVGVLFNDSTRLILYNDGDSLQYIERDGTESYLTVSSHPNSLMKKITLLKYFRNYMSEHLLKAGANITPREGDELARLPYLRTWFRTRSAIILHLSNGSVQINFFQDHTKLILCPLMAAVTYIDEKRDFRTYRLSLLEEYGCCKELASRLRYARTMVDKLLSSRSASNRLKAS
G9a block: qHTS Assay for Inhibitors of Histone Lysine Methyltransferase G9a; G9a H3K9 monomethylation, AlphaScreen, 2 h; 350,000 tested, 8.8% active; Potency, µM (top dose mostly 102 µM), for inactives: top-dose activity, negative = inhibition, actives largely listed as inhibitors; AID 504332, 2011; Histone-lysine N-methyltransferase EHMT2 (Homo sapiens), Q96KQ7; also: potency is read from the fitted curve at half-maximal effect; nearly all actives have a fitted effect of over 75% in size
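Signal arises when biotinylated H3K9 peptide, once monomethylated, bridges streptavidin donor and antibody-captured acceptor beads. Enzyme at 20 nM was preincubated 15 min with test compounds; peptide 500 nM and SAM 20 uM then reacted for 2 h.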
CCT modulator: High-Throughput Screening for Modulators of Cytosolic Chaperonin Activity; purified chaperonin ATPase assay, HTRF ADP detection, 30 min; activity change, % (test concentration not listed), hits read low; 360,000 tested, 0.3% active; in the data active = activity change below about -30%
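First, chaperonin was dispensed at 40 nM or 20 nM final depending on batch activity. Next, compounds were pinned at 76 uM and ATP added at 10 uM. After 30 min at 37 °C, ADP detection reagents ran 30 min at ambient temperature.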
MmCpn inh: Inhibitors of TCP-1 ring complex (TRiC) of Methanococcus maripaludis (MmCpn): qHTS; purified Mm-Cpn ATPase, ADP Transcreener TR-FRET; 330,000 tested, 0.031% active; Chaperonin Mm-Cpn (Methanococcus maripaludis); Potency, µM (titrated, usually from 76.9 µM), inactives show top-dose activity, negative = inhibition, most hits filed as inhibitors; also: potency is read from the fitted curve at half-maximal effect; nearly all actives have a fitted effect of over 80% in size
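Purified archaeal Mm-CPN (25nM final) preincubated 10 min at 37degC with compound, then 10uM ATP for 30 min at 37degC; ADP measured by HTRF Transcreener TR-FRET; buffer 30 mM TRIS pH 7.4, 100mM KCl, 5mM MgCl2, 1mM DTT.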
Sfp inh: qHTS Assay for Inhibitors of Bacillus subtilis Sfp phosphopantetheinyl transferase (PPTase); Potency, µM, for inactives: largest response in the series, negative = inhibition, usual class: inhibitors; Biochemical Sfp PPTase activity, qHTS; 4'-phosphopantetheinyl transferase ffp (Bacillus subtilis), Q9F4F7; 310,000 tested, 3.5% active;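 also: the enzyme is Sfp with the accession as filed and its product quenches rhodamine fluorescence; potency is read from the fitted curve at half-maximal effect; 0% = enzyme reaction without inhibitor and -100% = no enzyme wells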
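Sfp 15 nM + cpd, 15 min RT; start w/ rhodamine-CoA 5 uM, BHQ-2-YbbR 12.5 uM (final); 50 mM Hepes pH 7.6, 10 mM MgCl2, 0.01% NP-40, 0.01% BSA; read 525/598 nm at 0 and 30 min.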
VDR inhibitor: Inhibitors of the vitamin D receptor (VDR): qHTS | VDR-SRC2-3 peptide fluorescence polarization, 2 h | Vitamin D3 receptor (Homo sapiens), P11473 | AID 504847, 2011 | Potency, µM, for inactives: max response, negative = inhibition, usual class: inhibitors | 400,000 tested, 0.93% active; also: potency is read from the fitted curve at half-maximal effect
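The screen uses fluorescence polarization to detect compounds that interfere with recruitment of the SRC2-3 coactivator peptide to VDR; plates are read after 2 h at room temperature.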
* hit, by the source's call; u = inconclusive; x = no result given; [ ] = dose if it differs, or a comment. Most compounds without a hit are left out; they make up all but 10% or so of the library. Unless noted, calls follow the shape of the dose curve; as a rule, active = well fitted curve in the direction sought with a large enough effect; inconclusive = small, poorly fitted or top-dose-only effect, or another doubt; inactive = no such curve, though single readings can be large; an effect the other way counts as inactive or inconclusive. Unless noted, % is scaled to controls: 0 for no effect and ±100 for the full control effect.

SMILES | PLK1 PBD block | G9a block | CCT modulator | MmCpn inh | Sfp inh | VDR inhibitor
COc1ccc2c(CC(=O)N3CCc4ccccc43)coc2c1 | -9% | -28%[59 µM] | -2 | -6% | -16% | -3%
COc1ccc(/C=C2\SC(N3CCc4ccccc4C3)=NC2=O)cc1OC | -14% | 13µM* | -2 | 1% | -6% | -1%
O=C(Nc1ccc2oc(-c3ccccc3)nc2c1)c1ccco1 | -2% | 13%[59 µM] | -4 | 0% | 0% | -9%
CC(C)c1ccc(NC(=O)Cn2cc(S(=O)(=O)Cc3ccccc3Cl)c3ccccc32)cc1 | x | -2%[59 µM] | x | x | x | 1%
NC(=O)CC(NC(=O)c1ccccc1)c1ccc(N2CCCCCCC2)c([N+](=O)[O-])c1 (configuration not stated) | -3% | 45µM* | 1 | 3% | 3% | -8%
CCN1C(=O)S/C(=C/c2ccsc2)C1=O | -4% | -45% | -2 | 2% | -12% | 1%
COc1ccc(S(=O)(=O)NNC(=O)c2cccs2)cc1 | -13% | 45µM* | -1 | 0% | -26% | 39%
Cc1ncc(CO)c(/C=N/NC(=S)Nc2ccc(Cl)c(Cl)c2)c1O | 27µM* | x | -2 | -2% | 50µM* | u
N#Cc1ccsc1NC(=O)CN1CCN(c2ccc(O)cc2)CC1 | -4% | 18µM* | -5 | -3% | -25% | -17%
Cc1cc2nc(-c3ccc(SCc4ccc(C(=O)O)cc4)nc3)[nH]c2cc1C | 19µM* | 32µM* | -6 | 0% | 22µM* | 1%
Cc1cc(C(=O)NNc2c(Cl)cccc2Cl)no1 | 5% | 28µM* | -5 | -1% | 3% | -20%
Fc1ccc(-c2c[nH]c(=S)n2Cc2ccccc2)cc1 | -5% | 1.1µM* | -4 | -5% | u | u
Cc1ccc(C(=O)Nc2c(C(=O)Nc3ccc(C)c(C)c3)sc3nc(C)cc(C)c23)cc1 | x | 11%[59 µM] | x | x | x | -9%
O=C(CSc1nc2nccnc2c(=O)n1CCc1c[nH]c2ccccc12)Nc1ccccc1 | x | -1%[59 µM] | x | x | x | 16%
Cc1noc(C)c1S(=O)(=O)N(CC(=O)NCc1ccccc1Cl)c1ccc(C(C)C)cc1 | x | 5%[59 µM] | x | x | x | -18%
O=C(CCN1C(=O)/C(=C\C=C\c2ccccc2)SC1=S)Nc1ccccc1C(=O)O | 30µM* | 73% | 0 | -1% | 21% | u
O=C(COC(=O)CC1CC2CCC1C2)Nc1cccc(S(=O)(=O)NC2=NCCCCC2)c1 (configuration not stated) | 21µM* | u | -1 | -9% | -3% | u
Cc1cccc(Nc2nnc(-c3ccc(N4CCOCC4)c([N+](=O)[O-])c3)c3ccccc23)c1 | -2% | 10µM* | 2 | -1% | -12% | 1%
COc1ccc(-c2csc3nc(-c4ccccc4C)oc(=O)c23)cc1OC | x | 2%[59 µM] | x | x | x | -21%
Cc1ccc(S(=O)(=O)NC(C(=O)Oc2cc3oc(=O)cc(C)c3cc2Cl)C(C)C)cc1 (configuration not stated) | -5% | 16%[59 µM] | 7 | -2% | 3% | 3%
CCOCCc1nn2c(=O)cc(COC(=O)c3ccc4c(c3)OCO4)nc2s1 | x | 11%[59 µM] | x | x | x | 10%
CCc1c2c(nc3ccc(OC)cc13)-c1nc3ccccc3c(=O)n1C2 | x | x | x | x | 6% | 1%
COc1ccc(-n2c(SC)nc(O)c(Cc3ccccc3)c2=O)cc1 | -23% | 40µM* | -1 | -1% | 0% | -13%
Cc1ccc(S(=O)(=O)CS(=O)(=O)c2ccc(C)cc2)cc1 | -2% | x | -2 | x | x | -18%
Cc1c(Cc2ccccc2)sc(NC(=O)/C=C/c2cccc3ccccc23)c1C(N)=O | 7.5µM* | 20µM* | -1 | -1% | -16% | u
Cc1cc(C(=O)N/N=C/c2ccc(N(C)C)o2)cs1 | -14% | u | 2 | -1% | 13µM* | u
COc1ccc(NC(=O)C(=O)NCCc2sc(-c3ccc(Cl)cc3)nc2C)cc1 | x | 4%[59 µM] | x | x | x | 19%
